The values that follow come from PubChem BioAssay AID651599 (National Center for Advancing Translational Sciences (NCATS), 2012).

SMILES strings stand for the structures. Results filed as inconclusive are left out. Calls of active or inactive are those of the source. The call rests on the fitted dose curve; in most records, active means well fitted inhibition curve with a large enough effect; inconclusive means small, poorly fitted or top-dose-only effect; inactive means no such curve, though single readings can be large or run the other way.
On the % scale 0 is the no-effect control and ±100 the full control effect; potency means the concentration at half of the fitted maximal effect.

Chain of Tumor susceptibility gene 101 protein (Homo sapiens) (Q99816 whole entry, looked up, the tested form may be a part): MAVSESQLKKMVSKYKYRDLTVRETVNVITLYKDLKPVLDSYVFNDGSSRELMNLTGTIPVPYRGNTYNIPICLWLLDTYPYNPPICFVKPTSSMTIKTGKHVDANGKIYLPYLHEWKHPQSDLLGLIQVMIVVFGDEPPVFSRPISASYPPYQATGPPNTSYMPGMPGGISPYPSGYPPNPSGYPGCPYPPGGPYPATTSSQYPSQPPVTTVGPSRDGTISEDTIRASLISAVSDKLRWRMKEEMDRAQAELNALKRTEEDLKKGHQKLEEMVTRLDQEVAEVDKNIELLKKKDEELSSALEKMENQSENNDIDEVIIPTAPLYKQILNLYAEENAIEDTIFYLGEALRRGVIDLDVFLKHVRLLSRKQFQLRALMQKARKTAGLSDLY

The assay addresses Tumor susceptibility gene 101 protein (Homo sapiens) (UniProt Q99816). Description: qHTS Assay for Iinhibitors of HIV-1 Budding by Blocking the Interaction of PTAP/TSG101: Hit Validation in TR assay. The settings on record: Tsg101 binding domain + Texas Red-labeled PTAP peptide, fluorescence polarization, 20 min; series mostly up to 57.5 µM; activity change, negative = inhibition: at the top concentration. The method in brief:
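Texas Red-PTAP peptide (50 nM) binding to Tsg101 binding domain (10 uM), both final, in pH 7.5 HEPES buffer, read as polarization after 20 min at room temperature; compounds pinned before peptide addition.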
On the technique in general: qHTS replaces the single test concentration by a dilution series.
For the molecule `Cc1cc2c(cc1C)NC(c1c(C)n(C)n(-c3ccccc3)c1=O)C1=C(CC(C)(C)CC1=O)N2` (stereo not drawn), the “activity change, negative = inhibition” value was -4.63% (inactive).
Regarding `COc1ccc(OC)c(-c2c3cc(O)c(=O)cc-3oc3cc(O)c(O)cc23)c1`, the Potency is 32.6 µM (active).
For `CN(N=Nc1ccc([N+](=O)[O-])cc1)c1ccccc1`, the “activity change, negative = inhibition” value is 27.1% (inactive).
Same read-out and setting: to `N#Cc1c(C#N)c(O)c2ccccc2c1O` belongs -3.51% (inactive); to `CC1CC(C)CN(C(=O)c2ccc3c(c2NCCO)C(=O)c2ccccc2C3=O)C1` (stereo not drawn), -24.3% (inactive); to `CCN1CCN(Cc2ccc(NC(=O)Nc3ccccc3OC)cc2)CC1`, -9.87% (inactive).
Still for that read-out and setting: to `Cn1cccc1/C=C1\SC(=S)N(NC(=O)c2ccccc2Cl)C1=O` belongs -15.6% (inactive).
Consider `Cc1cc2nc3c(=O)[nH]c(=O)[nH]c3nc2c([N+](=O)[O-])c1N`, for which the “activity change, negative = inhibition” value was -7.93% (inactive).
For the molecule `COc1ncnc2c1NC1=C(S2)C(=NCCC(=O)O)CC(C)(C)C1`, the “activity change, negative = inhibition” value is -7.13% (inactive).
`CCOc1ccc(NC(=O)c2ccc3c(c2)CCN3S(C)(=O)=O)cc1`: the “activity change, negative = inhibition” value was -6.96% (inactive).
On to `CCN(CC)c1ccc2cc(-c3nnc(-c4ccncc4)o3)c(=O)oc2c1`, for which the “activity change, negative = inhibition” value is 14.3% (inactive).
Consider `Cc1ccc(CSc2nnc3c(n2)OC2(Nc4ccccc4-3)C(=O)Nc3ccc(F)cc32)cc1` (stereo not drawn), for which the “activity change, negative = inhibition” value is 3.74% (inactive).
As for `CCOC(=O)c1cc2n(c1/N=C/N(C)C)-c1ccccc1C2=O`, the “activity change, negative = inhibition” value is 43.3% (inactive).
`CC[C@H](C)/C=C(C)/C=C/C1=CC2=CC(=O)[C@]3(C)OC(=O)[C@@H](C(C)=O)[C@@H]3C2=CO1`: the “activity change, negative = inhibition” value was 26.6% (inactive).
Regarding `O=C(OCCN1C(=O)c2cccc3c(N4CCOCC4)ccc(c23)C1=O)c1ccc(Cl)cc1Cl`, the “activity change, negative = inhibition” value is 8.29% (inactive).
As to `COc1cc(OC)c(-c2cc(C(=O)O)ccc2OC)c(OC)c1`, the “activity change, negative = inhibition” value is -8.83% (inactive).
Regarding `CCCCCCn1c(=O)[nH]c2nc3cc(N)ccc3nc2c1=O`, the “activity change, negative = inhibition” value is -0.647% (inactive).
With `CCN(CC)c1ccc(/C=C(\C#N)C(=O)NCc2ccccc2)cc1`, the “activity change, negative = inhibition” value was -2.84% (inactive).
As for `CN(C)c1ccc(N=Cc2nc(-c3ccccc3)oc2O)cc1`, the “activity change, negative = inhibition” value was 22.6% (inactive).
Still for that read-out and setting: the value for `COc1ccc(NC(=O)c2cccc(-c3ccc(O)cc3)c2)cn1` was -20.6% (inactive); that for `COc1ccc(NC(=O)c2nc(-c3ccc(C)cc3)n3c2CCCCC3)cc1` was -12.4% (inactive).
For the molecule `C=CCOn1c(=O)c(-c2cc3ccccc3o2)[n+]([O-])c2ccccc21`, the “activity change, negative = inhibition” value was -8.7% (inactive).
The same measure, in the same setting: to `COc1cc2c(cc1OC)-c1cc3ccc4c(c3c[n+]1CC2)OCO4` belongs -22.7% (inactive).
